Laboratory results as given in PubChem BioAssay (NCI).
About 79,000 compounds went through this panel and 15% of them were active in at least one assay; those are over-represented in the sample as a whole. Values without a mark were called inactive. Activity calls are given as the source filed them. Rule as the data show it: active = growth inhibition above about 70%; inactive = the rest.

Legend:
[1] = NCI Yeast Anticancer Drug Screen. Data for the rad52 strain (AID 147);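 also: 0% = growth of vehicle-treated control cultures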; conditions: S. cerevisiae rad52 mutant growth inhibition, hits give high values
Procedure, shortened: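 Read-out: growth inhibition versus vehicle-treated controls. Cells were a DNA repair-deficient yeast strain treated with compounds.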

[2] = NCI Yeast Anticancer Drug Screen. Data for the wt1 strain (AID 149);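 also: 0% = growth of vehicle-treated wt1 cultures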; conditions: S. cerevisiae wt1 strain (SPY 50644) growth inhibition, hits give high values
Procedure, shortened: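 Compounds are added to wt1 yeast cultures. Growth is then measured. Inhibition is expressed relative to vehicle-treated controls.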

[3] = NCI Yeast Anticancer Drug Screen. Data for the rad50EPP+ strain (AID 151);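 also: 0% = growth of vehicle-treated control cultures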; conditions: S. cerevisiae rad50 mutant strain, hits give high values
Procedure, shortened: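 Growth inhibition read against vehicle controls in rad50EPP+ yeast, a strain altered in DNA damage repair, after compound exposure.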

[4] = NCI Yeast Anticancer Drug Screen. Data for the mgt1 strain (AID 153); conditions: S. cerevisiae mgt1 mutant growth inhibition, hits give high values
Procedure, shortened: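 mgt1 yeast grown with test compound; read-out is growth inhibition versus vehicle-treated cultures.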

[5] = NCI Yeast Anticancer Drug Screen. Data for the rad50 strain (AID 155);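 also: 0% = growth of vehicle-only cultures of the same strain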; conditions: S. cerevisiae rad50 strain growth inhibition, hits give high values
Procedure, shortened: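 Inhibition values express reduced yeast growth in compound-treated cultures relative to vehicle-treated controls.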

[6] = NCI Yeast Anticancer Drug Screen. Data for the mec2-1 strain (AID 157); conditions: S. cerevisiae mec2-1 strain, hits give high values
Procedure, shortened: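 Yeast mec2-1 mutant treated with compound. Readout: growth inhibition vs vehicle controls.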

[7] = NCI Yeast Anticancer Drug Screen. Data for the rad14 strain (AID 159);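 also: 0% = growth of vehicle-treated control cultures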; conditions: S. cerevisiae rad14 strain growth inhibition, hits give high values
Procedure, shortened: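 A mutant yeast strain defective in DNA damage repair is treated with compound; inhibition of its growth is scored against untreated, vehicle-exposed cultures.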

[8] = NCI Yeast Anticancer Drug Screen. Data for the sgs1 mgt1 strain (AID 161);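 also: 0% = growth of cultures given vehicle only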; conditions: S. cerevisiae sgs1 mgt1 strain, hits give high values
Procedure, shortened: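 Inhibition of yeast growth, normalised to vehicle-treated controls, is reported for a strain bearing genetic alterations in DNA damage repair.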

[9] = NCI Yeast Anticancer Drug Screen. Data for the CLN2oe strain (AID 163);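 also: 0% = growth of vehicle-only control cultures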; conditions: S. cerevisiae CLN2oe strain, hits give high values
Procedure, shortened: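 Read-out: yeast growth inhibition, expressed relative to vehicle-only controls. The strain bears an engineered cell-cycle alteration.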

[10] = NCI Yeast Anticancer Drug Screen. Data for the cln2 rad14 strain (AID 165);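 also: 0% = growth equal to vehicle treated cultures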; conditions: S. cerevisiae cln2 rad14 strain, hits give high values
Procedure, shortened: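 cln2 rad14 yeast strain; compound exposure; growth inhibition read vs vehicle controls.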

[11] = NCI Yeast Anticancer Drug Screen. Data for the bub3 strain (AID 167); conditions: S. cerevisiae bub3 mutant strain, hits give high values
Procedure, shortened: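 Steps: expose the mutant yeast strain to compound; grow alongside vehicle-treated cultures; measure growth; express inhibition against the vehicle cultures.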

[12] = NCI Yeast Anticancer Drug Screen. Data for the wt2 strain (AID 169);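 also: 0% = growth of vehicle-treated yeast cultures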; conditions: S. cerevisiae wt2 strain growth inhibition, hits give high values
Procedure, shortened: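 Read-out: growth inhibition versus vehicle-treated control cultures after compound exposure of the yeast strain.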

[13] = NCI Yeast Anticancer Drug Screen. Data for the mlh1 strain (AID 171);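 also: 0% = growth of vehicle-treated control cultures of the same strain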; conditions: S. cerevisiae mlh1 strain growth inhibition, hits give high values
Procedure, shortened: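 Read-out: growth inhibition versus vehicle controls. Strain: engineered yeast with a defined DNA repair or cell cycle defect, compound-treated.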

[14] = NCI Yeast Anticancer Drug Screen. Data for the sgs1 strain (AID 173);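 also: 0% = growth of vehicle-only control cultures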; conditions: S. cerevisiae sgs1 mutant, hits give high values
Procedure, shortened: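 Read-out: yeast growth inhibition relative to vehicle controls, following compound exposure of a strain with a defined DNA repair/cell cycle alteration.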

[15] = NCI Yeast Anticancer Drug Screen. Data for the mlh1 rad18 strain (AID 175); conditions: S. cerevisiae mlh1 rad18 strain growth inhibition, hits give high values
Procedure, shortened: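 Yeast w/ defined DNA-repair lesions; compound exposure; growth vs vehicle controls → % inhibition.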

[16] = NCI Yeast Anticancer Drug Screen. Data for the rad18 strain (AID 177); conditions: S. cerevisiae rad18 mutant growth inhibition, hits give high values
Procedure, shortened: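 Readout: growth inhibition vs vehicle controls. Cells: genetically altered yeast strain, DNA repair defect.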

[17] = at 5.0 µM (retest, dose inferred, filed as 0.5)
[18] = at 50.0 µM (retest, dose inferred, filed as 5.0)

NC(N)=N/N=C\c1c2ccccc2cc2ccccc12
growth inhibition ([1]; at 1.2 µM): -73% | growth inhibition ([1]; at 3.7 µM): -78% | growth inhibition ([1]; at 11.0 µM): -50% | growth inhibition ([1]; at 33.0 µM): 27% | growth inhibition ([1]; at 100.0 µM): 94% (active) | growth inhibition ([2]; at 1.2 µM): -38% | growth inhibition ([2]; at 3.7 µM): -29% | growth inhibition ([2]; at 11.0 µM): -29% | growth inhibition ([2]; at 33.0 µM): -27% | growth inhibition ([2]; at 100.0 µM): 95% (active) | growth inhibition ([3]; at 1.2 µM): -28% | growth inhibition ([3]; at 3.7 µM): -20% | growth inhibition ([3]; at 11.0 µM): -7% | growth inhibition ([3]; at 33.0 µM): 6% | growth inhibition ([3]; at 100.0 µM): 23% | growth inhibition ([4]; at 1.2 µM): -38% | growth inhibition ([4]; at 3.7 µM): -54% | growth inhibition ([4]; at 11.0 µM): -34% | growth inhibition ([4]; at 33.0 µM): 3% | growth inhibition ([4]; at 100.0 µM): 95% (active) | growth inhibition ([5]; at 1.2 µM): -16% | growth inhibition ([5]; at 3.7 µM): -17% | growth inhibition [5, 17]: 22% | growth inhibition ([5]; at 11.0 µM): -8% | growth inhibition ([5]; at 33.0 µM): 36% | growth inhibition [5, 18]: 66% | growth inhibition ([5]; at 50.0 µM): 17.1% | growth inhibition ([5]; at 100.0 µM): 94% (active) | growth inhibition ([6]; at 1.2 µM): -58% | growth inhibition ([6]; at 3.7 µM): -37% | growth inhibition [6, 17]: 18% | growth inhibition ([6]; at 11.0 µM): -45% | growth inhibition ([6]; at 33.0 µM): -10% | growth inhibition [6, 18]: 42% | growth inhibition ([6]; at 50.0 µM): 36.9% | growth inhibition ([6]; at 100.0 µM): 93% (active) | growth inhibition ([7]; at 1.2 µM): -50% | growth inhibition ([7]; at 3.7 µM): -41% | growth inhibition ([7]; at 11.0 µM): -45% | growth inhibition ([7]; at 33.0 µM): 9% | growth inhibition ([7]; at 100.0 µM): 95% (active) | growth inhibition [8, 17]: 8% | growth inhibition [8, 18]: 47% | growth inhibition ([8]; at 50.0 µM): 33.6% | growth inhibition ([9]; at 1.2 µM): -29% | growth inhibition ([9]; at 3.7 µM): 6% | growth inhibition ([9]; at 11.0 µM): -4% | growth inhibition ([9]; at 33.0 µM): 18% | growth inhibition ([9]; at 100.0 µM): 78% (active) | growth inhibition [10, 17]: -2% | growth inhibition [10, 18]: 25% | growth inhibition ([10]; at 50.0 µM): 1.85% | growth inhibition ([11]; at 1.2 µM): -43% | growth inhibition ([11]; at 3.7 µM): -55% | growth inhibition [11, 17]: 3% | growth inhibition ([11]; at 11.0 µM): -59% | growth inhibition ([11]; at 33.0 µM): -44% | growth inhibition [11, 18]: 14% | growth inhibition ([11]; at 50.0 µM): 21% | growth inhibition ([11]; at 100.0 µM): 75% (active) | growth inhibition ([12]; at 1.2 µM): -47% | growth inhibition ([12]; at 3.7 µM): -64% | growth inhibition ([12]; at 11.0 µM): -59% | growth inhibition ([12]; at 33.0 µM): -35% | growth inhibition ([12]; at 100.0 µM): 96% (active) | growth inhibition ([13]; at 1.2 µM): -61% | growth inhibition ([13]; at 3.7 µM): -45% | growth inhibition ([13]; at 11.0 µM): -44% | growth inhibition ([13]; at 33.0 µM): 11% | growth inhibition ([13]; at 100.0 µM): 93% (active) | growth inhibition ([14]; at 1.2 µM): -25% | growth inhibition ([14]; at 3.7 µM): -31% | growth inhibition ([14]; at 11.0 µM): -44% | growth inhibition ([14]; at 33.0 µM): -1% | growth inhibition ([14]; at 100.0 µM): 93% (active) | growth inhibition [15, 17]: 29% | growth inhibition [15, 18]: 81% (active) | growth inhibition ([15]; at 50.0 µM): 72.7% (active) | growth inhibition ([16]; at 1.2 µM): -74% | growth inhibition ([16]; at 3.7 µM): -68% | growth inhibition ([16]; at 11.0 µM): -51% | growth inhibition ([16]; at 33.0 µM): -30% | growth inhibition ([16]; at 100.0 µM): 95% (active)

CC1=C(SCCO)C(=O)c2ccccc2C1=O
growth inhibition ([1]; at 1.2 µM): -4% | growth inhibition ([1]; at 3.7 µM): 1% | growth inhibition ([1]; at 11.0 µM): 13% | growth inhibition ([1]; at 33.0 µM): 68% | growth inhibition ([1]; at 100.0 µM): 67% | growth inhibition ([2]; at 1.2 µM): -4% | growth inhibition ([2]; at 3.7 µM): -4% | growth inhibition ([2]; at 11.0 µM): -2% | growth inhibition ([2]; at 33.0 µM): 4% | growth inhibition ([2]; at 100.0 µM): 4% | growth inhibition ([3]; at 1.2 µM): -7% | growth inhibition ([3]; at 3.7 µM): 5% | growth inhibition ([3]; at 11.0 µM): 35% | growth inhibition ([3]; at 33.0 µM): 75% (active) | growth inhibition ([3]; at 100.0 µM): 71% (active) | growth inhibition ([4]; at 1.2 µM): -3% | growth inhibition ([4]; at 3.7 µM): -3% | growth inhibition ([4]; at 11.0 µM): 23% | growth inhibition ([4]; at 33.0 µM): -10% | growth inhibition ([4]; at 100.0 µM): 6% | growth inhibition ([5]; at 1.2 µM): -3% | growth inhibition ([5]; at 3.7 µM): 0% | growth inhibition [5, 17]: 1% | growth inhibition ([5]; at 11.0 µM): -8% | growth inhibition ([5]; at 33.0 µM): 37% | growth inhibition [5, 18]: 99% (active) | growth inhibition ([5]; at 50.0 µM): 84.2% (active) | growth inhibition ([5]; at 100.0 µM): 42% | growth inhibition ([6]; at 1.2 µM): -1% | growth inhibition ([6]; at 3.7 µM): -1% | growth inhibition [6, 17]: -22% | growth inhibition ([6]; at 11.0 µM): 0% | growth inhibition ([6]; at 33.0 µM): 13% | growth inhibition [6, 18]: 80% (active) | growth inhibition ([6]; at 50.0 µM): 73.3% (active) | growth inhibition ([6]; at 100.0 µM): 11% | growth inhibition ([7]; at 1.2 µM): 2% | growth inhibition ([7]; at 3.7 µM): 3% | growth inhibition ([7]; at 11.0 µM): 8% | growth inhibition ([7]; at 33.0 µM): 17% | growth inhibition ([7]; at 100.0 µM): 20% | growth inhibition [8, 17]: -37% | growth inhibition [8, 18]: 72% (active) | growth inhibition ([8]; at 50.0 µM): 81.5% (active) | growth inhibition ([9]; at 1.2 µM): 0% | growth inhibition ([9]; at 3.7 µM): -5% | growth inhibition ([9]; at 11.0 µM): -2% | growth inhibition ([9]; at 33.0 µM): 12% | growth inhibition ([9]; at 100.0 µM): 14% | growth inhibition [10, 17]: -16% | growth inhibition [10, 18]: 27% | growth inhibition ([10]; at 50.0 µM): 67.2% | growth inhibition ([11]; at 1.2 µM): -4% | growth inhibition ([11]; at 3.7 µM): -1% | growth inhibition [11, 17]: -19% | growth inhibition ([11]; at 11.0 µM): 5% | growth inhibition ([11]; at 33.0 µM): 29% | growth inhibition [11, 18]: 77% (active) | growth inhibition ([11]; at 50.0 µM): 81.2% (active) | growth inhibition ([11]; at 100.0 µM): 29% | growth inhibition ([12]; at 1.2 µM): -2% | growth inhibition ([12]; at 3.7 µM): 0% | growth inhibition ([12]; at 11.0 µM): 3% | growth inhibition ([12]; at 33.0 µM): 18% | growth inhibition ([12]; at 100.0 µM): 17% | growth inhibition ([13]; at 1.2 µM): 0% | growth inhibition ([13]; at 3.7 µM): -2% | growth inhibition ([13]; at 11.0 µM): 7% | growth inhibition ([13]; at 33.0 µM): 8% | growth inhibition ([13]; at 100.0 µM): 5% | growth inhibition ([14]; at 1.2 µM): -2% | growth inhibition ([14]; at 3.7 µM): -2% | growth inhibition ([14]; at 11.0 µM): 7% | growth inhibition ([14]; at 33.0 µM): 40% | growth inhibition ([14]; at 100.0 µM): 35% | growth inhibition [15, 17]: -29% | growth inhibition [15, 18]: 62% | growth inhibition ([15]; at 50.0 µM): 81.1% (active) | growth inhibition ([16]; at 1.2 µM): -12% | growth inhibition ([16]; at 3.7 µM): -10% | growth inhibition ([16]; at 11.0 µM): -3% | growth inhibition ([16]; at 33.0 µM): 33% | growth inhibition ([16]; at 100.0 µM): 51%
